# The full data set covers some 7,900 targets. This sample favours those with a hit. About 0.6% of all pairs of compound and target were hits. Unmarked numbers belong to inactive results.
# How the values were obtained:
# Experiment in all cases: log2 fold change, soluble protein after heating vs DMSO (PISA); higher = thermal stabilisation; K562 cells, 10 uM, 30 min; active = over 0.2 and 3.5 SD of the protein, either way, in both replicates (recomputed)
# [1] = compound: COC1=CC=C(C=C1)CN2C=CC3=C2C=C(C=C3)C(=O)NO
# Procedure, shortened: (§1)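 Thermal stability values are relative to control samples and come from duplicates. They are expressed as log2 fold changes. For measurement, K562 cells (2×10^6 cells/mL) received 10 μM compound for 30 min, and aliquots were heated for 3 min over 48°C-58°C, pooled, and extracted at 4°C in PBS with 0.5% NP-40. Soluble protein, the supernatant after 21,000xg for 90 min, was quantified by TMTpro 16plex LC-MS/MS with equalised channel sums.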
# filanesib = compound: CON(C)C(=O)N1N=C(c2cc(F)ccc2F)S[C@@]1(CCCN)c1ccccc1 [filanesib]
# Procedure, shortened: as §1
# zotarolimus = compound: CO[C@H]1C[C@@H]2CC[C@@H](C)[C@@](O)(O2)C(=O)C(=O)N2CCCC[C@H]2C(=O)O[C@H]([C@H](C)C[C@@H]2CC[C@H](n3cnnn3)[C@H](OC)C2)CC(=O)[C@H](C)/C=C(\C)[C@@H](O)[C@@H](OC)C(=O)[C@H](C)C[C@H](C)/C=C/C=C/C=C/1C [zotarolimus]
# Procedure, shortened: as §1
# idasanutlin = compound: COc1cc(C(=O)O)ccc1NC(=O)[C@@H]1N[C@@H](CC(C)(C)C)[C@](C#N)(c2ccc(Cl)cc2F)[C@H]1c1cccc(Cl)c1F [idasanutlin]
# Procedure, shortened: as §1
# alisertib = compound: COc1cc(Nc2ncc3c(n2)-c2ccc(Cl)cc2C(c2c(F)cccc2OC)=NC3)ccc1C(=O)O [alisertib]
# Procedure, shortened: as §1
# [2] = compound: COc1cc2nc(-c3cc(F)ccc3O)nc(N[C@@H]3CNC[C@H]3C(C)(C)O)c2cc1OC
# Procedure, shortened: as §1
# gefitinib = compound: COc1cc2ncnc(Nc3ccc(F)c(Cl)c3)c2cc1OCCCN1CCOCC1 [gefitinib]
# Procedure, shortened: as §1
# [3] = compound: COc1cccc2cc(-c3nc([C@H]4CC[C@H](C(=O)O)CC4)n4ncnc(N)c34)[nH]c12
# Procedure, shortened: as §1
# lapatinib = compound: CS(=O)(=O)CCNCc1ccc(-c2ccc3ncnc(Nc4ccc(OCc5cccc(F)c5)c(Cl)c4)c3c2)o1 [lapatinib]
# Procedure, shortened: as §1
# pictilisib = compound: CS(=O)(=O)N1CCN(Cc2cc3nc(-c4cccc5[nH]ncc45)nc(N4CCOCC4)c3s2)CC1 [pictilisib]
# Procedure, shortened: as §1
# [4] = compound: CS(=O)(=O)c1ccc(-c2cnc(N)c(C(=O)Nc3ccccc3)n2)cc1
# Procedure, shortened: as §1
# crizotinib = compound: C[C@@H](Oc1cc(-c2cnn(C3CCNCC3)c2)cnc1N)c1c(Cl)ccc(F)c1Cl [crizotinib]
# Procedure, shortened: as §1
# [5] = compound: C[C@@H]1COCCN1C2=NC(=NC(=C2)C3(CC3)S(=O)(=O)C)C4=C5C=CNC5=CC=C4
# Procedure, shortened: as §1
# [6] = compound: C[C@H](C1=CC=C(C=C1)C(=O)NC2=C3C=CNC3=NC=C2)N
# Procedure, shortened: as §1
# duvelisib = compound: C[C@H](Nc1ncnc2nc[nH]c12)c1cc2cccc(Cl)c2c(=O)n1-c1ccccc1 [duvelisib]
# Procedure, shortened: as §1
# gandotinib = compound: Cc1cc(Nc2cc(CN3CCOCC3)c3nc(C)c(Cc4ccc(Cl)cc4F)n3n2)n[nH]1 [gandotinib]
# Procedure, shortened: as §1
# tozasertib = compound: Cc1cc(Nc2cc(N3CCN(C)CC3)nc(Sc3ccc(NC(=O)C4CC4)cc3)n2)n[nH]1 [tozasertib]
# Procedure, shortened: as §1
# [7] = compound: Cc1cc(SCc2sc(-c3ccc(C(F)(F)F)cc3)nc2C)ccc1OCC(=O)O
# Procedure, shortened: as §1
# doramapimod = compound: Cc1ccc(-n2nc(C(C)(C)C)cc2NC(=O)Nc2ccc(OCCN3CCOCC3)c3ccccc23)cc1 [doramapimod]
# Procedure, shortened: as §1
# ispinesib = compound: Cc1ccc(C(=O)N(CCCN)[C@@H](c2nc3cc(Cl)ccc3c(=O)n2Cc2ccccc2)C(C)C)cc1 [ispinesib]
# Procedure, shortened: as §1
# Sequence of UniProt Q8N0X7 (Q8N0X7 whole entry, looked up): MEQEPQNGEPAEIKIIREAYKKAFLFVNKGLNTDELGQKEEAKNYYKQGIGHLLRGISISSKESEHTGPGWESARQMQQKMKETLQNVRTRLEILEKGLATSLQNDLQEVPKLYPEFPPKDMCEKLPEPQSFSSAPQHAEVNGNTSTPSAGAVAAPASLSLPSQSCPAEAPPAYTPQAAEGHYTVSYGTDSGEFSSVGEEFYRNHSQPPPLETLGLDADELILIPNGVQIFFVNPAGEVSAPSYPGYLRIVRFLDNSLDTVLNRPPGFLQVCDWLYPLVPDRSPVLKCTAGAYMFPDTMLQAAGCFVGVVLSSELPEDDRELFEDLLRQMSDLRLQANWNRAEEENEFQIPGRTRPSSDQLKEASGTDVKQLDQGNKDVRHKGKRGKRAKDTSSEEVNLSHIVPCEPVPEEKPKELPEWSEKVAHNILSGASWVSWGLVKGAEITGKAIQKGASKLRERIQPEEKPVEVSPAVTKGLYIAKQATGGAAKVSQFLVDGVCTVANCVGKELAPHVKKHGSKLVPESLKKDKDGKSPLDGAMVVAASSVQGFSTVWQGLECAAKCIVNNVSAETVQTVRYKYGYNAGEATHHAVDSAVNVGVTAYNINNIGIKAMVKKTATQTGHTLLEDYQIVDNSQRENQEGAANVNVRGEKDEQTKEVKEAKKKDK
# Sequence of UniProt Q9NYB0 (Q9NYB0 whole entry, looked up): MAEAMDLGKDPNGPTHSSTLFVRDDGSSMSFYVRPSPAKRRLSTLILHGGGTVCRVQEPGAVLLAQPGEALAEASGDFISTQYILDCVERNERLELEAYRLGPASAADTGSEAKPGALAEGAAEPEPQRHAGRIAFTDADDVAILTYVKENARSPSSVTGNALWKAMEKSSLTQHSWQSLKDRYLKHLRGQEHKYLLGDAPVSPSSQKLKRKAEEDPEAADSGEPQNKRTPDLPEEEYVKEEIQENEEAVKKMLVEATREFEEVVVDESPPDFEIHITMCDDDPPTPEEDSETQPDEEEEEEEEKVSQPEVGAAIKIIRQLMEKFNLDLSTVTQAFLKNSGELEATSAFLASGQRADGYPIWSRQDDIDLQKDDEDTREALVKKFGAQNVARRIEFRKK
# Sequence of UniProt Q13247 (Q13247 whole entry, looked up): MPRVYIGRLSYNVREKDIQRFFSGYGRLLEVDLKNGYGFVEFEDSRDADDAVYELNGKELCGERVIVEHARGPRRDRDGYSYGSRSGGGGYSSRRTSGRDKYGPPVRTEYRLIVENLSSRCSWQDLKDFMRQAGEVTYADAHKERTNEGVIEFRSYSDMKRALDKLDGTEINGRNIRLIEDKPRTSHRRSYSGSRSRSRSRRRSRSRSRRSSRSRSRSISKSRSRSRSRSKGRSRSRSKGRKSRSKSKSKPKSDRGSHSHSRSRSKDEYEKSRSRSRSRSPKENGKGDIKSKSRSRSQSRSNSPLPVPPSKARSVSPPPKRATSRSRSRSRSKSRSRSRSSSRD
# Sequence of UniProt Q9H2G2 (Q9H2G2 whole entry, looked up): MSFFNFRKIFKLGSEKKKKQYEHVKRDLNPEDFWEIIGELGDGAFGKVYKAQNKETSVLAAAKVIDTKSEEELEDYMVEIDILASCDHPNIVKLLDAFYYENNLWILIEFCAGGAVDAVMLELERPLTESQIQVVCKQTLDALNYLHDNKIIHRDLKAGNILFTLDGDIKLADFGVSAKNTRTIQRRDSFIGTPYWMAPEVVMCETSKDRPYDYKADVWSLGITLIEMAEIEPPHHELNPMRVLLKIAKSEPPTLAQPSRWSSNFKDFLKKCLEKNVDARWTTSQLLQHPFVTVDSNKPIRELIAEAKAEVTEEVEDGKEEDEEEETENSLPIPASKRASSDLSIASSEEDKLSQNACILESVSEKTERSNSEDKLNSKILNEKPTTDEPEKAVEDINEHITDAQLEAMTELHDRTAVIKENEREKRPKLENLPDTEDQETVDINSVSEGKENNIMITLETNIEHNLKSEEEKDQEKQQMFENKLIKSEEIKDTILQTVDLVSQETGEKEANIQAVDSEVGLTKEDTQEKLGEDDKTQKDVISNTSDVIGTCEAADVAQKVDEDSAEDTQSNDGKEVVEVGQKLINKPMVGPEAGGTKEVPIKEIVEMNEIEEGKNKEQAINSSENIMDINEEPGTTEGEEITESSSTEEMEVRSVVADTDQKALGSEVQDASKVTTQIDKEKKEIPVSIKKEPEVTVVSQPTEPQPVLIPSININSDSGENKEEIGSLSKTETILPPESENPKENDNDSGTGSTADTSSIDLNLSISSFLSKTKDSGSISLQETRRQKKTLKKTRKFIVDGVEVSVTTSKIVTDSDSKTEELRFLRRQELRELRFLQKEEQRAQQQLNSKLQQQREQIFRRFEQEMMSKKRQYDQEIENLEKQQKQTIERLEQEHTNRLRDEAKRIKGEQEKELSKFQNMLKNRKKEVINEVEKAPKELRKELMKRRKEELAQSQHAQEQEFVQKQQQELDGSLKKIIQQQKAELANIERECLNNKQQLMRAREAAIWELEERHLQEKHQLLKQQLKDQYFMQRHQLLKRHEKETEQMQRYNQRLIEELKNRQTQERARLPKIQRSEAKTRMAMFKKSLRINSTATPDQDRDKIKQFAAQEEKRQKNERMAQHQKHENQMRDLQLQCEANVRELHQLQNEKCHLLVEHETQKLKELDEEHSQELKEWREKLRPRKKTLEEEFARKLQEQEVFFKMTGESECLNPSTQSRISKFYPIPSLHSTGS
# Sequence of UniProt Q8NEW0 (Q8NEW0 whole entry, looked up): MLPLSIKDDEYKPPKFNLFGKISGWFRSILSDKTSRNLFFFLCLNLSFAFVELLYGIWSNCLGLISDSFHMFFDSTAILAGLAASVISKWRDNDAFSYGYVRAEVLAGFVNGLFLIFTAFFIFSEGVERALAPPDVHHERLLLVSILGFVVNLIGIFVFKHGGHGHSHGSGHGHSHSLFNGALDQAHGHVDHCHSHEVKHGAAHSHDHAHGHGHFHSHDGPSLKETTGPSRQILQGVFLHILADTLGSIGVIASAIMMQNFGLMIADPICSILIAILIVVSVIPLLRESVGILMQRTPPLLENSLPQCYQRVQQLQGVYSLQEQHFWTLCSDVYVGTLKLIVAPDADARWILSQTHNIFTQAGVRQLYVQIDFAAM
# Sequence of UniProt Q00059 (Q00059 whole entry, looked up): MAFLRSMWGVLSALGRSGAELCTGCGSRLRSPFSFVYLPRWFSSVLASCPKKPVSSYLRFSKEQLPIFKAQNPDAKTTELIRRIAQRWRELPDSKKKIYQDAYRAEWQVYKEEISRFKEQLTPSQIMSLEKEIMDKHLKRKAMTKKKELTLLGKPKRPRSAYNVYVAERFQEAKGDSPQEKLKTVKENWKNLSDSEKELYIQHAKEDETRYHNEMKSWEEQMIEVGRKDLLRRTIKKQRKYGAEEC
# Sequence of UniProt Q08170 (Q08170 whole entry, looked up): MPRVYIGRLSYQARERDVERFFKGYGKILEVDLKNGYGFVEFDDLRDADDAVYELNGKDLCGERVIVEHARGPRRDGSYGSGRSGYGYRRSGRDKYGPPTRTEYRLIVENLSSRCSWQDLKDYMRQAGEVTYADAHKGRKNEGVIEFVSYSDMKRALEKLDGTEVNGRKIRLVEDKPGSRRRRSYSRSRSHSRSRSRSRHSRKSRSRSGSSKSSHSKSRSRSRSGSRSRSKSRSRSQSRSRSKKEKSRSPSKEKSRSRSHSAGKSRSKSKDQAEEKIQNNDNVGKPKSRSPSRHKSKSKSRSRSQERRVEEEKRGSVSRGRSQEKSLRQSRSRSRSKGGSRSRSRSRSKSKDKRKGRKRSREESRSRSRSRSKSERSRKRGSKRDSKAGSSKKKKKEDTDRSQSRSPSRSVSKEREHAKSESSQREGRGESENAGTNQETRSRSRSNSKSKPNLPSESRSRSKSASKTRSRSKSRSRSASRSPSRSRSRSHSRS
# Sequence of UniProt O43615 (O43615 whole entry, looked up): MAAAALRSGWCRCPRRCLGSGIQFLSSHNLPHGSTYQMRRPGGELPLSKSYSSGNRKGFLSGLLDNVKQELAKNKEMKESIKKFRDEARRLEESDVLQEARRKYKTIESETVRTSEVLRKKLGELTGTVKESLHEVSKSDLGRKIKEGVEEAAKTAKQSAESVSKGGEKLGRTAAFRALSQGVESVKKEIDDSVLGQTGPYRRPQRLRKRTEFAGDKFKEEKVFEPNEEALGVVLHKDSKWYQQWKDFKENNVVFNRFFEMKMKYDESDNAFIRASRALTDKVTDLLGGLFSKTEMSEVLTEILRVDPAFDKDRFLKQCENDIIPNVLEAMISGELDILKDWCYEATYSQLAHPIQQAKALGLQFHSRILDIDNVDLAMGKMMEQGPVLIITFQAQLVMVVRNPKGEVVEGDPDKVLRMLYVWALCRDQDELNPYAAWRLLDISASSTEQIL
# Sequence of UniProt P62318 (P62318 whole entry, looked up): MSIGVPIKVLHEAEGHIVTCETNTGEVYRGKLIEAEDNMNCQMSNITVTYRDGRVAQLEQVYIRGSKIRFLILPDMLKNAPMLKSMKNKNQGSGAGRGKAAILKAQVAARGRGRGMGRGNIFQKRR
# Sequence of UniProt Q8NEF9 (Q8NEF9 whole entry, looked up): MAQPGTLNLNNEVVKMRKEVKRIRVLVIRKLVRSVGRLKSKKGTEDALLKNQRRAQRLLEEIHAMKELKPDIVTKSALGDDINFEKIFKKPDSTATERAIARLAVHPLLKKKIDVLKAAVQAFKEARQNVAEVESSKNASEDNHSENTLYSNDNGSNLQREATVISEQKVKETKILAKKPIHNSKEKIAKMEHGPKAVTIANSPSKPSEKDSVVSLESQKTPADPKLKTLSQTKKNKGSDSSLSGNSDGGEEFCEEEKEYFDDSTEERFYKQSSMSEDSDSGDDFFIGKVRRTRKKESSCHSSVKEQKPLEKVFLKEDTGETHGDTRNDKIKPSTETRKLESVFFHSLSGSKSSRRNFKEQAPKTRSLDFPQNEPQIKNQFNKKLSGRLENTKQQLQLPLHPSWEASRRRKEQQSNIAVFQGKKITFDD
Target,log2 fold change [1],log2 fold change (filanesib),log2 fold change (zotarolimus),log2 fold change (idasanutlin),log2 fold change (alisertib),log2 fold change [2],log2 fold change (gefitinib),log2 fold change [3],log2 fold change (lapatinib),log2 fold change (pictilisib),log2 fold change [4],log2 fold change (crizotinib),log2 fold change [5],log2 fold change [6],log2 fold change (duvelisib),log2 fold change (gandotinib),log2 fold change (tozasertib),log2 fold change [7],log2 fold change (doramapimod),log2 fold change (ispinesib)
TERF2IP (UniProt Q9NYB0),-0.034,0.052,0.045,0.025,-0.032,-0.119,0.013,0.025,-0.008,-0.036,-0.021,0.085,-0.072,-0.099,0.016,0.028,0.108,0.005,-0.019,0.044
THADA (UniProt Q6YHU6),0.019,-0.18,-0.008,-0.081,-0.022,-0.03,-0.031,0.014,0.012,-0.014,0.01,-0.168,0.05,0.018,0.046,-0.239 (active),-0.052,0.083,0.001,-0.133
SLC30A7 (UniProt Q8NEW0),-0.105,-0.086,-0.025,-0.121,-0.019,0.088,0.017,0.184,-0.013,0.028,-0.01,0.014,-0.022,-0.048,0.081,-0.348 (active),-0.05,-0.007,-0.057,-0.016
SLC25A4 (UniProt P12235),-0.012,-0.024,-0.018,0.003,0.014,0.039,0.006,-0.012,-0.026,0.115,0.004,0.112,0.093,0.01,0.012,-0.004,-0.072,-0.034,-0.053,0.028
SLK isoform 2 (UniProt Q9H2G2),0.001,0.042,-0.007,-0.008,-0.045,-0.103,0.025,-0.079,-0.193,0.212 (active),0.016,-0.068,0.07,0.014,0.072,0.102,-0.225,0.052,-0.118,0.021
SPART (UniProt Q8N0X7),-0.073,0.011,0.02,0.03,-0.009,0.067,0.054,-0.028,-0.015,0.05,0.006,-0.107,0.056,0.101,0.053,-0.088,0.044,0.055,0.014,-0.001
SRFBP1 (UniProt Q8NEF9),0.013,0.193,-0.021,-0.018,-0.027,0.306,0.06,-0.072,0.13,-0.065,-0.053,-0.029,-0.21,0.061,-0.039,0.083,0.055,-0.028,0.007,-0.055
TFAM (UniProt Q00059),-0.035,0.048,0.01,0.046,-0.1,0.015,-0.026,-0.058,-0.012,-0.04,-0.071,0.058,-0.153,0.117,-0.04,0.176,0.036,-0.034,0.022,-0.117
STK11IP (UniProt Q8N1F8),-0.029,0.042,0.195,0.044,-0.131,-0.172,-0.072,-0.139,-0.088,0.117,-0.21,-0.869 (active),-0.078,-0.124,-0.089,-0.002,-0.042,0.021,0.006,–
SRSF6 (UniProt Q13247),-0.209,0.218,-0.118,0.375,-0.105,-0.134,0.033,-0.032,0.163,-0.473,-0.021,-0.09,-0.195,0.03,-0.085,-0.043,-0.08,0.059,-0.047,–
TBRG4 (UniProt Q969Z0),0.062,-0.551,-0.007,-0.021,0.032,-0.274,-0.121,0.073,-0.051,-0.036,-0.041,-0.676 (active),0.137,-0.005,0.066,-0.364,0.04,0.174,-0.081,-0.254
SUGP1 (UniProt Q8IWZ8),0.027,-0.01,0,0.026,-0.038,-0.007,0.055,-0.02,-0.046,0.032,0.021,-0.001,0.015,-0.064,-0.024,-0.077,0.042,0.09,-0.033,0.019
TIPRL (UniProt O75663),0.011,-0.063,-0.013,-0.104,0.014,0.043,-0.034,-0.009,-0.009,0.034,0.065,-0.167,0.143,-0.023,-0.016,-0.159,-0.011,0.065,-0.034,-0.055
SNRPD3 (UniProt P62318),-0.169,0.152,-0.051,0.025,-0.132,0.039,-0.019,0.023,0.028,0.064,-0.102,0.011,0.036,0.041,0.039,0.034,-0.035,-0.04,0.055,0.006
SRSF4 (UniProt Q08170),-0.085,0.234,0.053,0.207,-0.137,-0.04,-0.014,-0.089,0.137,-0.007,-0.055,0.011,-0.248,0,-0.064,0.077,0.071,0.031,0.073,-0.021
TIMM44 (UniProt O43615),0,-0.229,0.027,-0.042,-0.021,-0.296 (active),-0.135,0.017,-0.073,-0.041,-0.028,-0.207,0.056,-0.015,0.085,-0.258,-0.038,0.091,-0.035,-0.128

# Source: the supplement of paper PMC10849652
